Experimental data as given in PubChem BioAssay AID1382 (National Center for Advancing Translational Sciences (NCATS), 2008).
Records with an inconclusive call do not appear. Values without a mark were called inactive. The source made the active and inactive calls.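 How the source made its calls: active means inhibitors giving a complete concentration-response curve with high efficacy; inconclusive means inhibitors giving only a partial curve with partial efficacy; inactive means the rest.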

What follows are molecules tested against Lysosomal acid glucosylceramidase (Homo sapiens) (UniProt P04062) (assay: Confirmation Concentration-Response Assay for Glucocerebrosidase Inhibitors). Conditions: purified GBA, resorufin glucoside fluorescence, 20 min; series mostly up to 63.5 µM; inhibition: at the top concentration.
Chain of Lysosomal acid glucosylceramidase (Homo sapiens) (P04062 whole entry, looked up): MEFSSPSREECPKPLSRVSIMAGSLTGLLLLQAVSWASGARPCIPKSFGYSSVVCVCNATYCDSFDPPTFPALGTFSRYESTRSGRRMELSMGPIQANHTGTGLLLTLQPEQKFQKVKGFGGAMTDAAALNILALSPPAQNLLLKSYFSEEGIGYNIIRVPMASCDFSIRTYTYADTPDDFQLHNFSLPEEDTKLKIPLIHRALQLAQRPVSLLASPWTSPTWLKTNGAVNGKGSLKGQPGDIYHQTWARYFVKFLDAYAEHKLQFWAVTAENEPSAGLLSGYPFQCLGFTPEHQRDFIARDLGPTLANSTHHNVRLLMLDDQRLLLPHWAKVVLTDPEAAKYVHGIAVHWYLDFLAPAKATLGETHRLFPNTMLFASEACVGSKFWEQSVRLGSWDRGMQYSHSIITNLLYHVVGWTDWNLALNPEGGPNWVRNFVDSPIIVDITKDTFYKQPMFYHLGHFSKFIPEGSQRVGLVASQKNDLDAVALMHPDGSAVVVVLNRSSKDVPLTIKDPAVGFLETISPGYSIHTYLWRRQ
Source text: NCGC Assay Overview: NIH Molecular Libraries Screening Centers Network [MLSCN] NIH Chemical Genomics Center [NCGC] MLSCN Grant: XO1-MH078932-01 Beta-glucocerebrosidase catalyzes the hydrolysis of beta-glucocerebroside to glucose and ceramide. The inherited deficiency of beta-glucocerebrosidase results in Gaucher disease, which is characterized by a wide variety of symptoms including hepatosplenomegaly, anemia, thrombocytopenia, bony lesions and bone marrow infiltration with characteristic storage cells, known as Gaucher cells. There are also forms of the disorder affecting the central nervous system. Patients with the same genotypes can manifest with diverse clinical presentations and it is believed that improper folding and trafficking of beta-glucocerbrosidase may contribute to the phenotypes observed. Low molecular weight molecules, acting as chaperones, may potentially restore trafficking of misfolded beta-glucocerebrosidase from the endoplasmic reticulum to the lysosomes, thereby enhancing functional lysosomal beta-glucocerebrosidase activity. Using normal beta-glucocerebrosidase, an assay was developed to screen for small molecule inhibitors that could potentially act as molecular chaperones on the mutant forms [developed with NIH investigator Dr. Ellen Sidransky's laboratory]. A pro-fluorescent substrate was chosen for a screen against a small molecule library. The beta-glucocerebrosidase assay used Resorufin beta-D-Glucopyranoside (Marker Gene Technology Inc.), generating a red fluorescent product. The Km for the Resorufin beta-D-Glucopyranoside was determined to be 71.2 uM. The IC50 values of Conduritol B Epoxide, a known glucocerebrosidase inhibitor, was determined to be 87.5 uM. All compounds were screened in a titration series resulting in AC50s (e.g., IC50s or EC50s). To confirm activity from the original screen, samples were reacquired from MLSCN and also synthesized in-house, and re-screened against the original assay at a higher density of titration points.
NCGC Assay Protocol Summary: Both enzyme and substrate were diluted in buffer composed of 50mM citric acid/KH2PO4, 10mM sodium taurocholate and 0.01% tween-20 at pH 5.9. The final concentration of the enzyme was 0.2 nM in both assays. The compound library was titrated in 7 to 15 concentrations for the primary screens with a final concentration ranging from 0.6 nM to 50 uM. This particular assay protocol was performed in 1536-well plate format as follows: Red fluorescence substrate assay: 2 uL enzyme 23 nL compound 1 uL substrate (final concentration of 30 uM) Incubate at room temperature (RT) for 20 minutes Read the plate in Viewlux plate reader (Ex=548(7) and Em=600(10)).

Compound	Potency	inhibition [%]
Cc1cc(N2CCC(C)CC2)nc2ccc(NC(=O)C3CCC(C)CC3)cc12 (stereo unspecified)	164 nM (active)	–
Cc1ccc(S(=O)(=O)Nc2ccc(C(=O)Nc3cc(C)on3)cc2)cc1	90.7 nM (active)	–
Cc1cc(N2CCN(c3ncccn3)CC2)nc2ccc(NC(=O)C3CCC(C)CC3)cc12 (stereo unspecified)	1890 nM (active)	–
Cc1cc(N2CCCCC2)nc2ccc(NC(=O)C3CCC(C)CC3)cc12 (stereo unspecified)	339 nM (active)	–
Cc1cc(Nc2cccc(Cl)c2)nc2ccc(NC(=O)C3CCC(C)CC3)cc12 (stereo unspecified)	–	27
CC(C)(C)Oc1ccccc1Nc1nc(NCCO)nc(N2CCCC2)n1	21.5 nM (active)	–
Cc1cc(N2CCOCC2)nc2ccc(NC(=O)C3CCC(C)CC3)cc12 (stereo unspecified)	66 nM (active)	–
CCN(CC)c1cc(C)c2cc(NC(=O)C3CCC(C)CC3)ccc2n1 (stereo unspecified)	940 nM (active)	–
CCCC1CCC(C(=O)Nc2ccc3nc(N4CCOCC4)cc(C)c3c2)CC1 (stereo unspecified)	104 nM (active)	–
Cc1cc(N2CCOCC2)nc2ccc(NC(=O)C3CC3)cc12	193 nM (active)	–
O=C(Nc1nccs1)c1ccc(NS(=O)(=O)c2ccc(Cl)cc2)cc1	1250 nM (active)	–
